Compound activity deposited in PubChem by ICCB-Longwood Screening Facility, Harvard Medical School.
Hits are enriched below; roughly 1.4% of the tested compounds scored in any of these assays.
MenB inh: M. tuberculosis MenB inhibitors, primary screen, biochemical, absorbance; 1,4-dihydroxy-2-naphthoyl-CoA synthase (Mycobacterium tuberculosis (strain ATCC 25618 / …; MenB enzyme assay, absorbance read-out; inhibition, % (concentration not given with the values); hit rate 0.43% among 100,000; in the data active = inhibition above about 21%, passing the limit was not always enough
PV pol inh: poliovirus RdRp elongation inhibitors, primary screen, biochemical, fluorescence polarization, total intensity | hit rate 0.66% among 150,000 | AID 588519, 2011 | % elongation, % (compound at 16.7 µg/mL) | Genome polyprotein (Poliovirus type 1 (strain Mahoney)), P03300 | poliovirus polymerase elongation; stronger effect = lower value; in the data active = % elongation below about 90%
MbtI inh: MbtI salicylate synthase inhibitors, primary screen, biochemical, fluorescence intensity; P9WFX0; AID 493033, 2011; inhibition, % (concentration not given with the values); purified MbtI enzyme, fluorescence intensity read-out; hit rate 0.89% among 100,000; in the data active = inhibition mostly above about 56%, no sharp cut-off; inactive = mostly below about 77%
Target sequence (P9WFX0 whole entry, looked up): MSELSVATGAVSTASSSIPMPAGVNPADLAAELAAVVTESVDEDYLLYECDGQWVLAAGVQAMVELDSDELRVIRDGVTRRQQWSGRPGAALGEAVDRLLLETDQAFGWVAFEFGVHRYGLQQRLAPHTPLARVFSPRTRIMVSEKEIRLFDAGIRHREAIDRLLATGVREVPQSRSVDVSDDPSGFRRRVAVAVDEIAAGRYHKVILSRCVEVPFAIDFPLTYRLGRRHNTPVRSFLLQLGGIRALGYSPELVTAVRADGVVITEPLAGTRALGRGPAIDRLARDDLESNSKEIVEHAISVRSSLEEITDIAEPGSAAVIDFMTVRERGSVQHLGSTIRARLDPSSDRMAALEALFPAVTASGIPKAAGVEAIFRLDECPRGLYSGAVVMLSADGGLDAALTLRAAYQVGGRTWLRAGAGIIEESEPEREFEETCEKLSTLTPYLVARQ
Starred values were filed as active, the others as inactive; . = no result shown.

SMILES	MenB inh	PV pol inh	MbtI inh
NC(=O)C1CCCCN1C(=S)NC1CCCCC1 (stereo not given)	.	.	42
O=c1/c(=C\c2ccncc2)sc2nc3ccccc3n12	-34	63*	.
C=CCn1c(C)cc(C(=O)Cn2c(C)nc3cc4c(cc32)OCCO4)c1C	-23	106	2
Cn1c2ccccc2c2cnn(CC(=O)NCCN3CCCCCC3)c(=O)c21	-24	102	17
O=C1NC(=O)NC(=C/C=C/c2ccc(-c3ccc(Cl)cc3Cl)o2)N1	-18	102	57*
CC(O)Cn1c(=S)[nH]c2ccc(Br)cc2c1=O (stereo not given)	-5	.	22
O=C(Nc1sc2c(c1C(=O)Nc1ccccc1)CCC2)c1ccc(Br)cc1	.	101	.
Cc1c(CCNC(=O)c2cc(S(=O)(=O)N(C)C)c(Cl)cc2Cl)c2ccccc2n1C	-11	89*	.
CN(C)C(=O)CSc1nc(-c2ccccc2)cs1	-29	104	9
CN(Cc1nc2ccccc2n1C)CC1CCCCC1	-19	102	0
CC(C)c1ccc(CN2C(=O)c3ccccc3C2=O)cc1	-28	115	-8
CCn1c(=O)c2cc(C(=O)N(Cc3ccccc3)C(C)C)sc2c2ccccc21	-10	100	38
CCCCC1CCC(C(=O)O)CC1 (stereo not given)	.	101	-7
CN1CCc2c(C#N)c(N)n(N)c(=S)c2C1	-6	52	87
CN1C(=O)c2ccccc2C(C(=O)NCCN(Cc2ccco2)C2CCCC2)C1c1cccs1 (stereo not given)	-22	103	1
Cc1cnc2c(c1)N1CCC2CC1	39*	102	2
COC(=O)c1c(NC(=O)C(C)Oc2ccc(Cl)cc2Cl)sc2c1CCCC2 (stereo not given)	.	100	.
CC(C)(C)OC(=O)NCc1cccs1	33*	102	6
CSC(SC)=C(C#N)S(C)(=O)=O	18	101	68*
CCN1CCN(C(=O)c2cccc(Nc3nc4ccccc4n4nnnc34)c2)CC1	-9	104	56
COc1ccc(C)c2sc(N(Cc3ccccn3)C(=O)c3ccco3)nc12	-18	105	8
Cc1oc(C(=O)O)cc1CSc1nc2ccccc2[nH]1	2	100	25
S=C(NCc1ccc2c(c1)OCO2)N(Cc1ccco1)Cc1cccs1	-39	88*	60*
CCOC(=O)c1c(NC(=O)c2cc(-c3cccc(OC)c3)on2)sc2c1CCCC2	.	77*	.
NC(=O)C1CCN(C2CC(=O)N(Cc3ccc4c(c3)OCO4)C2=O)CC1 (stereo not given)	-39	103	86*
SMILES	MenB inh	PV pol inh	MbtI inh
O=c1[nH]c(=S)[nH]c2c1CCCC2	-18	.	24
O=c1c(=NNc2nn[nH]n2)c(=O)c2ccccc12	-474	-20*	16
O=C(CSc1cccc[n+]1[O-])c1ccccc1F	-46	98	22
CC(C)(C)OC(=O)Nc1cccc(C(=O)OCC(=O)Nc2ccc(N3CCOCC3)cc2)c1	-11	100	13
CSc1nc2ccccc2n1N	.	100	-5
CC(=O)Nc1ccc(C(=O)OCC(=O)Nc2cc(Cl)cc(Cl)c2)cc1	.	101	21
Cn1c(SCC(=O)N(c2ccccc2)C2CCCCC2)nc2cc(S(N)(=O)=O)ccc21	6	79*	17
O=C(N/N=C/c1ccc(O)c(O)c1O)c1cccc(S(=O)(=O)Nc2ccccc2Cl)c1	-2	103	55*
S=C(c1ccc(-c2ccccc2)o1)N1CCN(c2ccccc2)CC1	2	68*	92*
O=C1c2ccccc2C(=O)N1CC1CC2C=CC1C2 (stereo not given)	-4	102	3
O=C(CSc1ccccc1)NCCc1ccccc1	-2	99	-8
O=S(=O)(c1ccc2ccccc2c1)N1CCN(c2ncnc3sccc23)CC1	-31	109	-6
Cc1cc(C)cc(NC(=O)C(Sc2nnc(C)n2C2CC2)c2ccccc2)c1 (stereo not given)	-10	98	-7
Oc1ccc(NC(=S)Nc2ccc(O)cc2)cc1	-4	106	-4
Cc1c(C(=O)OCC(=O)Nc2ccc(C#N)cc2)oc2ccccc12	-8	107	0
O=C(CSc1n[nH]c(-c2ccco2)n1)N1c2ccccc2Sc2ccccc21	-11	100	-6
Nc1[nH]nc(Nc2ccccc2)c1S(=O)(=O)c1ccccc1	-7	102	0
COc1cccc(OC)c1C(=O)ON=C1C=CC(=O)C=C1	-24	103	83*
C=CCn1c(NC)nc2c1c(=O)[nH]c(=O)n2C	-30	104	1
Cc1ccc(/C=C/C(=O)NCC2CCN(C(=O)/C=C/c3ccc(C)o3)CC2)o1	-4	99	89*
Cc1cc(C)c(S(=O)(=O)Nc2cc(Cl)c3oc4c(c3c2)C(=O)CCC4)cc1C	.	101	.
CC(C)CCNC(=O)C1CCN(Cc2cccc(OCc3ccccc3)c2)CC1	-7	74*	.
Cc1cc(C(=O)Sc2ccc(Cl)cc2)nn1C(C)(C)C	-6	98	-8
CCC(C)(C)c1nnc(N)s1	5	96	99*
Cc1cccc(-n2c3c(c(=O)[nH]c2=S)CN(CCc2ccccc2)CN3)c1	14	103	19
SMILES	MenB inh	PV pol inh	MbtI inh
CCOC(=O)c1sc(C)c2c(=O)[nH]c(-c3ccc(SC)cc3)nc12	.	.	64*
O=C(Nc1ccccc1)C(=S)NCc1ccco1	-21	102	3
CCOC(=O)/C(C#N)=C/c1cn(CCC#N)nc1-c1ccccc1	-24	100	-3
CCCc1ccc(OC(C)C(=O)Nc2sc3c(c2C(=O)OC)CCCCC3)cc1 (stereo not given)	.	86*	.
S=c1sc2ccccc2n1CN1CCN(c2ccccn2)CC1	-30	99	145
COC(=O)Cc1nc(-c2ccccc2)cs1	6	86*	10
O=C(OCC(=O)N(Cc1ccccc1)C1CCS(=O)(=O)C1)c1cc2c(s1)CCC2 (stereo not given)	-11	.	0
CN(C)/C=C1/N=C(c2ccccc2)OC1=O	4	100	11
CC(C)(C)Nc1nc2c(s1)CCCC2	9	101	78*
CCC(=O)C1=C(c2ccc(OC)c(OC)c2)N(C(=O)CC)n2c(nnc2-c2ccc(C)cc2)S1	.	109	.
CC1Cc2ccccc2N1C(=O)C1CCN(S(=O)(=O)c2ccc(-n3cnnn3)cc2)CC1 (stereo not given)	39*	102	2
Cc1nnc2n1NC(c1ccccc1)C(C(=O)NCc1ccco1)S2 (stereo not given)	10	101	-7
COC(=O)c1ccc(NC(=O)CSC2=Nc3ccccc3C3CC=NN23)cc1 (stereo not given)	-83	.	-1
CC1(C)COC(Nc2ccccc2)=N1	.	.	-11
O=CNc1ccc(OC(=O)c2cncc(Br)c2)cc1	-23	78*	-8
Cn1c(=O)c(C2=NS(=O)(=O)c3ccccc3N2)c(O)c2ccccc21	33*	99	-5
CC(C)NS(=O)(=O)c1ccc(OCC(=O)NCc2ccco2)cc1	.	.	-12
O=C(Cn1c(SCCOc2ccccc2)nc2ccccc21)N1CCOCC1	.	81*	.
O=C(NCc1ccccc1)c1ccc(COc2ccccc2Br)o1	-2	100	11
COc1ccc(-n2ccnc(SCC(=O)Nc3ccccc3)c2=O)cc1	-9	99	-232
CCOC(=O)c1c(-c2ccccc2)csc1NC(=O)c1cc(-c2cccc(Cl)c2)on1	.	84*	.
CC1=NN(c2nc3ccccc3[nH]2)C(=O)/C1=C/N(C)C	-8	101	37
Fc1cccc(Nc2nc(-c3ccccc3)no2)c1	-17	104	-4
S=C(SCc1ccc(CSC(=S)N2CCOCC2)cc1)N1CCOCC1	-6	100	.
CNC(=O)NC(=O)CN1CCCc2cc(C)ccc21	-3	104	-5
